aDG glyco up: alpha-DG glycosylation activation; actives 0.22% (n = 360,000); activation, % at 10 µM; Pro5-aDG cells, alpha-DG glycosylation AlphaScreen (IIH6); 0% Pro5, 100% B10-LARGE cell signal; AID 624168;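 active = activation of at least 8% versus controls, or a plate z-score of at least 8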;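 note: Pro5 are CHO cells carrying HIG-tagged alpha-DG that lacks glycosylation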
HIV Env fusion: inhibitors of HIV Env-mediated cell fusion. HeLa-JRFL Env/CEM21 cell fusion, luciferase. inhibition, % at 12.3 µM. actives 1.1% (n = 360,000);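 active = mean replicate inhibition score of at least 50 and every replicate individually at or above 50; inconclusive = only one of the two criteria met; inactive = mean below 50 and not all replicates reaching 50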;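 note: 0% = plate neutral controls and 100% = maraviroc near 300 nM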
GalR3 antagonist: antagonists of human GalR3. O60755. HEK293 GalR3-CNG cAMP membrane potential fluorescence; galR3 body fused to GalR1 C-terminus. inhibition, % at 3 µM. actives 0.44% (n = 360,000). AID 651719;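 active = inhibition above the screen-wide average plus 3 SD, cut at about 13% in these data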;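 note: forskolin and galanin both at EC90 stimulate the cells; cAMP rise reported by CNG channel membrane potential dye signal; 0% = forskolin plus galanin with DMSO and 100% = forskolin alone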
Target sequence (O60755 1-299 limits assumed): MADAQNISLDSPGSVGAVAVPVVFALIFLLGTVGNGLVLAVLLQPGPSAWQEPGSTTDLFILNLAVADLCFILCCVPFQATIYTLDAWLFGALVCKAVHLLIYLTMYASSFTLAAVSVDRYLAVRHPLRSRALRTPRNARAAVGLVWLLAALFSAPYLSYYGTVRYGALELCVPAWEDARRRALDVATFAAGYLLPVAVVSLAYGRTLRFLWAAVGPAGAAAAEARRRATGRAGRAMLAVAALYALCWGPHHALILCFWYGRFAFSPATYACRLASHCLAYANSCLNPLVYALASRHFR
Gli-Sufu antag: antagonists of Gli-Sufu signaling; AID 588413; inhibition, % at 5 µM; actives 0.74% (n = 340,000); Sufu-KO-LIGHT fibroblasts, Gli luciferase reporter luminescence;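 active = inhibition above about 55%, limit read from the data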;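 note: 0% = DMSO-treated cells and 100% = wells with medium but no cells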
NR2F2 inh: blocks human COUP-TFII nuclear receptor. HEK293T NGFI-A luciferase reporter, luminescence. inhibition, % at 8.6 µM. actives 0.7% (n = 370,000). AID 686940;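 active = inhibition above a per-plate cutoff, mean inhibition of test wells between control levels plus 3 SD, cut at about 38% in these data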;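 note: cells cotransfected with COUP-TFII expression vector driving the NGFI-A reporter; 0% = median of COUP-TF2 test wells and 100% = reporter-only cells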
Target sequence (P24468 whole entry, looked up): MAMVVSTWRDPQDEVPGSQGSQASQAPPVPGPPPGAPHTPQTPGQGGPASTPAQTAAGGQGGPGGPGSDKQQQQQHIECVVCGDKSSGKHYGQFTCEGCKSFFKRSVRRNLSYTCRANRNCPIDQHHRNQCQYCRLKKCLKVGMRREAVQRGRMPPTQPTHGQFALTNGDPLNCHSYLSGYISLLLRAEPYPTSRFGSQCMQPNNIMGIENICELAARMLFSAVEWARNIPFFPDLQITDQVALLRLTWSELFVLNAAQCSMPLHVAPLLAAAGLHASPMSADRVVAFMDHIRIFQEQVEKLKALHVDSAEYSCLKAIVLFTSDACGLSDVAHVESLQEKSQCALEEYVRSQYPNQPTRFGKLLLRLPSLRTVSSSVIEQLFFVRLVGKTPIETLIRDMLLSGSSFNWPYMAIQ
Gal4-VP16 ctr: inhibits VP16 reporter, flagging COUP-TFII antagonist hits. actives 25% (n = 2,500). shares compounds with NR2F2 inh. HEK293 Gal4-VP16 luciferase reporter, luminescence. inhibition, % at 8.5 µM; in the data active = inhibition above about 13%
NR2F2 inh conf: COUP-TFII (NR2F2) inhibition, confirmation assay; actives 45% (n = 2,500); shares compounds with NR2F2 inh; HEK293 NGFI-A luciferase reporter, luminescence; inhibition, % at 8.5 µM; AID 687008;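 active = mean inhibition over three repeats above a set limit taken from the earlier primary screen, cut at about 38% in these data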;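 note: 100% = cells given the luciferase reporter alone without the COUP-TF2 vector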
Numbers without * were called inactive; [ ] = dose if it differs, or a comment. An excerpt weighted towards active compounds, which were near 2.1% of everything screened.

What do the screens show for `Cc1ccc(-c2noc(CCC(=O)NCC3CCCO3)n2)cc1` (configuration not stated)?
aDG glyco up: 0.0; HIV Env fusion: -50.0; GalR3 antagonist: 1.0; NR2F2 inh: 0.6

Results for O=C(NCC(=O)N1CCN(S(=O)(=O)c2ccc3c(c2)OCCO3)CC1)c1ccccc1F ?
aDG glyco up: 0.1; GalR3 antagonist: -5.5; Gli-Sufu antag: -6.7; NR2F2 inh: 2.8

Results for CC(C)(C)c1ccc(-c2noc(CCC(=O)NCC3CCCO3)n2)cc1 (configuration not stated) ?
aDG glyco up: 0.2; HIV Env fusion: 75.0*; GalR3 antagonist: -1.7; Gli-Sufu antag: 73.1*; NR2F2 inh: 75.4*; Gal4-VP16 ctr: 26.1*; NR2F2 inh conf: 60.5*

Results for C[C@@H]1CCCCO[C@H](CN(C)S(=O)(=O)c2cn(C)cn2)[C@@H](C)CN([C@@H](C)CO)C(=O)c2cc(NC(=O)C3CCCCC3)ccc2O1 ?
HIV Env fusion: -1.3[16.7 µM]

How did O=[N+]([O-])c1ccc(Sc2cccc[n+]2[O-])c2nonc12 do in these assays?
aDG glyco up: -0.1; HIV Env fusion: -130.1; GalR3 antagonist: -5.9; Gli-Sufu antag: 86.3*; NR2F2 inh: 101.4*; Gal4-VP16 ctr: 96.5*; NR2F2 inh conf: 105.3*

What do the screens show for `C[C@@H]1CN([C@@H](C)CO)C(=O)c2cc(C#CC3CCCCC3)cnc2O[C@@H]1CN(C)S(C)(=O)=O`?
HIV Env fusion: -10.7[16.7 µM]

How did C=CCn1c(COc2cccc(C)c2C)nnc1SCC(=O)N1CCN(c2ccccc2)CC1 do in these assays?
aDG glyco up: 0.5; HIV Env fusion: 63.7*; GalR3 antagonist: -2.3; Gli-Sufu antag: 28.2; NR2F2 inh: 44.4*; Gal4-VP16 ctr: 10.6; NR2F2 inh conf: 37.8*

What do the screens show for `Cc1cc(=O)n(-c2ccc(O)cc2)[nH]1`?
aDG glyco up: 0.2; GalR3 antagonist: -3.3; Gli-Sufu antag: -1.1; NR2F2 inh: 41.5*; Gal4-VP16 ctr: -5.3; NR2F2 inh conf: -15.3

Results for Cc1ccc(S(=O)(=O)N(C)C[C@@H]2Oc3ccc(NS(=O)(=O)c4ccc(F)cc4)cc3C(=O)N([C@@H](C)CO)C[C@@H]2C)cc1 ?
HIV Env fusion: 25.2[16.7 µM]

Results for O=C(Nc1ccc(Cl)c(S(=O)(=O)N2CCOCC2)c1)c1ccc(Cl)nc1 ?
aDG glyco up: 0.7; HIV Env fusion: -100.2; GalR3 antagonist: 1.3; Gli-Sufu antag: 9.7; NR2F2 inh: 44.1*; Gal4-VP16 ctr: 3.3; NR2F2 inh conf: 16.0

How did Cc1cccc(NC(=O)CNC(=O)[C@H]2O[C@@H](n3cnc4c(N)ncnc43)[C@H](O)[C@@H]2O)c1C do in these assays?
aDG glyco up: 0.2; HIV Env fusion: 13.9; GalR3 antagonist: -5.1; NR2F2 inh: -0.3

What do the screens show for `CC(C)OC(=O)CSc1nc(N)c(C#N)c(-c2cccs2)c1C#N`?
aDG glyco up: 1.3; HIV Env fusion: 36.7; GalR3 antagonist: -8.6; Gli-Sufu antag: 12.8; NR2F2 inh: 44.7*; Gal4-VP16 ctr: 5.0; NR2F2 inh conf: 25.2

What do the screens show for `O=C(NC1CCCC1)C(c1ccccc1)n1c(CSCCOc2ccccc2)nc2ccccc21` (configuration not stated)?
aDG glyco up: 0.4; HIV Env fusion: inconclusive; GalR3 antagonist: -7.6; NR2F2 inh: 59.0*; Gal4-VP16 ctr: 45.7*; NR2F2 inh conf: 50.0*

Results for COCC(=O)Nc1ccc2c(c1)[C@H]1C[C@@H](CC(=O)NCc3ccccc3)O[C@@H](CO)[C@H]1O2 ?
HIV Env fusion: 7.4[16.7 µM]

What do the screens show for `CCOC(=O)c1c(NC(=O)c2ccco2)sc2c1CCCCC2`?
aDG glyco up: 0.2; GalR3 antagonist: -2.8; Gli-Sufu antag: -10.3; NR2F2 inh: -4.5

Results for CC=Cc1ccc2n(c1=O)C[C@H]1[C@H](CO)[C@@H](C(=O)N3CCc4ccccc4C3)N(C(=O)C3CC3)[C@@H]21 (mixture of isomers) ?
HIV Env fusion: 23.2[16.7 µM]

What do the screens show for `COc1ccc(CC(=O)OCC(=O)NC2CCCC(C)C2C)cc1OC` (configuration not stated)?
aDG glyco up: -0.3; HIV Env fusion: -6.2; GalR3 antagonist: -4.9; Gli-Sufu antag: -2.1; NR2F2 inh: 50.1*; Gal4-VP16 ctr: -3.2; NR2F2 inh conf: 6.6

What do the screens show for `Cc1ccc(S(=O)(=O)N(C)CCCC(=O)Nc2ccncc2)cc1`?
aDG glyco up: 0.0; HIV Env fusion: 6.4; GalR3 antagonist: 0.1; Gli-Sufu antag: 5.5; NR2F2 inh: 41.8*; Gal4-VP16 ctr: -1.2; NR2F2 inh conf: 19.1

What do the screens show for `COc1ccc(CN2C[C@H](C)[C@@H](OC)CN(C)C(=O)c3ccc(NC(C)=O)cc3OC[C@@H]2C)cc1`?
HIV Env fusion: -3.9[16.7 µM]

How did COc1ccc(CC(=O)Nc2cc(S(=O)(=O)N3CCCCC3)ccc2C)cc1OC do in these assays?
aDG glyco up: 3.6; HIV Env fusion: 29.5; GalR3 antagonist: 0.7; Gli-Sufu antag: 45.3; NR2F2 inh: 60.4*; Gal4-VP16 ctr: -0.2; NR2F2 inh conf: 47.6*

What do the screens show for `Cc1nc2c(-c3ccc(F)cc3)cnn2c(N)c1-c1ccc(F)cc1`?
aDG glyco up: 0.7; HIV Env fusion: -445.9; GalR3 antagonist: -10.8; Gli-Sufu antag: 32.2; NR2F2 inh: 47.2*; Gal4-VP16 ctr: -89.4; NR2F2 inh conf: 18.5

How did Cc1ccc(S(=O)(=O)N[C@@H]2CC[C@H](CCNC(=O)Cc3ccccn3)O[C@@H]2CO)cc1 do in these assays?
HIV Env fusion: 13.6[16.7 µM]

What do the screens show for `CN(C)CCNC(=O)c1cccc2nc3c(ccc4ccccc43)nc12`?
aDG glyco up: 0.0; HIV Env fusion: -31.3; GalR3 antagonist: -5.6; Gli-Sufu antag: 33.9; NR2F2 inh: -40.4

How did C[C@@H]1CCCCO[C@@H](CN(C)C(=O)NC2CCCCC2)[C@@H](C)CN([C@H](C)CO)C(=O)c2cc(NC(=O)Nc3ccccc3)ccc2O1 do in these assays?
HIV Env fusion: -40.5[16.7 µM]

Results for C#Cc1ccc(CN2CCC(C(=O)Nc3ccc(Oc4ccccc4)nc3)CC2)cc1 ?
aDG glyco up: 1.2; HIV Env fusion: 10.0; GalR3 antagonist: -7.1; Gli-Sufu antag: 19.3; NR2F2 inh: 48.6*; Gal4-VP16 ctr: 3.6; NR2F2 inh conf: 28.0

How did COC(=O)C1=C(C)N(Cc2ccccc2C(F)(F)F)C(=NCc2cc(OC)c(OC)c(OC)c2)NC1c1ccc(Cl)cc1 (configuration not stated) do in these assays?
HIV Env fusion: -68.1; GalR3 antagonist: -3.1; NR2F2 inh: 41.0*; Gal4-VP16 ctr: -9.7; NR2F2 inh conf: -0.5

How did CC1C/C(=C\c2cccnc2)C(=O)/C(=C/c2cccnc2)C1 (configuration not stated) do in these assays?
aDG glyco up: 0.0; GalR3 antagonist: -9.8; Gli-Sufu antag: -5.9; NR2F2 inh: 95.6*; Gal4-VP16 ctr: 90.7*; NR2F2 inh conf: 105.1*

What do the screens show for `Cc1noc(C)c1S(=O)(=O)Nc1cccc2c1O[C@H](CN(C)CC1CCCCC1)[C@H](C)CN([C@@H](C)CO)C2=O`?
HIV Env fusion: -3.1[16.7 µM]

Bioassay records as filed in PubChem BioAssay.
